Laboratory results as given in PubChem BioAssay AID1159580 (chemical genetic matrix, 2015).
Several values for one entry are separate records, joined by “and”; a condition that tells them apart may be missing. Equal values may be shown once. Out of some 5,500 compounds screened, about 2,000 (36%) were called active. Roughly 18% stayed inconclusive and do not appear here. No stated cut-off is given here; in the data, active means normalized growth mostly below about 0.91 (no sharp cut-off); inconclusive means no clear call, values can overlap the other calls; inactive means mostly above about 0.92. The list shows a part of the results.

Assay: chemical genetic growth profiling, strain panel (AID 1159580);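 further: tested at 20 µM; growth read once vehicle control cultures reached saturation at 30 °C; 1 = growth at the plate median or of vehicle wells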
Conditions: S. cerevisiae deletion strains, growth OD

Measured: normalized growth

O=C(O)CCCOc1ccc(Cl)cc1Cl
1.01 (inactive) and 0.838 (active): locus YJL095W, strain BCK1, stronger effect = lower value
active: locus YBR171W, strain sec66, stronger effect = lower value 0.888 | locus YDR137W, strain rgp1, stronger effect = lower value 0.817 | locus YHR079C, strain IRE1, stronger effect = lower value 0.757 | locus YJL129C, strain trk1, stronger effect = lower value 0.847 | locus YJR066W, strain TOR1, stronger effect = lower value 0.779
inactive: locus YAL013W, strain DEP1, stronger effect = lower value 0.993 | locus YAL021C, strain ccr4, stronger effect = lower value 0.941 | locus YAL026C, strain drs2, stronger effect = lower value 0.931 | locus YAL030W, strain snc1, stronger effect = lower value 0.944 | locus YBL061C, strain skt5, stronger effect = lower value 0.948 | locus YBR009C, strain hhf1, stronger effect = lower value 0.951 | locus YBR021W, strain FUR4, stronger effect = lower value 0.97 | locus YBR023C, strain chs3, stronger effect = lower value 0.954 | locus YBR229C, strain ROT2, stronger effect = lower value 1.01 | locus YBR231C, strain swc5, stronger effect = lower value 0.962 | locus YBR279W, strain paf1, stronger effect = lower value 0.962 | locus YCL011C, strain gbp2, stronger effect = lower value 0.957 | locus YCL016C, strain dcc1, stronger effect = lower value 0.958 | locus YCL029C, strain bik1, stronger effect = lower value 1 | locus YCL061C, strain MRC1, stronger effect = lower value 0.938 | locus YCL069W, strain vba3, stronger effect = lower value 0.944 | locus YCR088W, strain abp1, stronger effect = lower value 0.929 | locus YDL005C, strain med2, stronger effect = lower value 0.946 | locus YDL035C, strain GPR1, stronger effect = lower value 1.01 | locus YDL040C, strain nat1, stronger effect = lower value 0.961 | locus YDL074C, strain BRE1, stronger effect = lower value 1 | locus YDL101C, strain DUN1, stronger effect = lower value 1.01 | locus YDL134C, strain PPH21, stronger effect = lower value 0.999 | locus YDL185W, strain tfp1, stronger effect = lower value 0.986 | locus YDL192W, strain arf1, stronger effect = lower value 1.02 | locus YDR001C, strain nth1, stronger effect = lower value 0.942 | locus YDR069C, strain doa4, stronger effect = lower value 0.955 | locus YDR101C, strain arx1, stronger effect = lower value 1.01 | locus YDR150W, strain NUM1, stronger effect = lower value 0.994 | locus YDR159W, strain sac3, stronger effect = lower value 0.902 | locus YDR162C, strain NBP2, stronger effect = lower value 0.99 | locus YDR195W, strain ref2 0.955 | locus YDR297W, strain sur2, stronger effect = lower value 0.962 | locus YDR318W, strain mcm21, stronger effect = lower value 1.01 | locus YDR334W, strain swr1, stronger effect = lower value 0.945 | locus YDR335W, strain msn5, stronger effect = lower value 0.943 | locus YDR388W, stronger effect = lower value 1.01 | locus YDR392W, strain spt3, stronger effect = lower value 0.893 | locus YDR502C, strain sam2, stronger effect = lower value 1.01 | locus YEL003W, strain gim4, stronger effect = lower value 0.963 | locus YEL037C, strain rad23, stronger effect = lower value 0.954 | locus YEL061C, strain CIN8 (second series), stronger effect = lower value 0.929 | locus YEL061C, strain CIN8, stronger effect = lower value 0.998 | locus YER015W, strain faa2, stronger effect = lower value 0.969 | locus YER016W, strain bim1, stronger effect = lower value 0.962 | locus YER110C, stronger effect = lower value 1.01 | locus YER111C, strain swi4, stronger effect = lower value 0.944 | locus YER155C, strain BEM2 (second series), stronger effect = lower value 0.887 | locus YER155C, strain BEM2, stronger effect = lower value 0.98 | locus YER167W, strain BCK2, stronger effect = lower value 0.991 | locus YFR010W, strain ubp6, stronger effect = lower value 0.951 | locus YGL078C, strain dbp3, stronger effect = lower value 1.01 | locus YGL086W, strain mad1, stronger effect = lower value 0.99 | locus YGL167C, strain pmr1, stronger effect = lower value 0.929 | locus YGL173C, strain kem1, stronger effect = lower value 0.952 | locus YGL227W, strain vid30, stronger effect = lower value 0.93 | locus YGL240W, strain doc1, stronger effect = lower value 0.912 | locus YGL248W, strain PDE1, stronger effect = lower value 1.01 | locus YGL253W, strain hxk2, stronger effect = lower value 0.939 | locus YGR078C, strain PAC10, stronger effect = lower value 1.01 | locus YGR135W, strain pre9, stronger effect = lower value 1.01 | locus YGR229C, strain SMI1, stronger effect = lower value 1.03 | locus YGR252W, strain gcn5, stronger effect = lower value 0.982 | locus YHR013C, strain ard1, stronger effect = lower value 0.93 | locus YHR027C, strain rpn1, stronger effect = lower value 0.938 | locus YHR079C, strain IRE1 (second series), stronger effect = lower value 1.01 | locus YHR094C, strain hxt1, stronger effect = lower value 1.01 | locus YHR129C, strain ARP1, stronger effect = lower value 0.993 | locus YHR142W, strain chs7, stronger effect = lower value 0.939 | locus YHR200W, strain rpn10, stronger effect = lower value 1 | locus YIL066C, strain RNR3, stronger effect = lower value 1.01 | locus YIL073C, strain SPO22, stronger effect = lower value 1.1 | locus YIL125W, strain kgd1, stronger effect = lower value 0.991 | locus YIR030C, strain dcg1, stronger effect = lower value 1.01 | locus YJL092W, strain hpr5, stronger effect = lower value 0.94 | locus YJL095W, strain BCK1 (second series), stronger effect = lower value 0.95 | locus YJL115W, strain asf1, stronger effect = lower value 0.922 | locus YJL134W, strain LCB3, stronger effect = lower value 0.998 | locus YJL154C, strain vps35, stronger effect = lower value 0.948 | locus YJL164C, strain tpk1, stronger effect = lower value 0.961 | locus YJL166W, strain qcr8, stronger effect = lower value 0.942 | locus YJL168C, strain set2, stronger effect = lower value 1.01 | locus YJL187C, strain SWE1 (second series), stronger effect = lower value 0.999 | locus YJL187C, strain SWE1, stronger effect = lower value 0.947 | locus YJR043C, strain POL32, stronger effect = lower value 0.997
0.999 (inactive) and 0.829 (active): locus YHR030C, strain SLT2, stronger effect = lower value
